High-throughput results from PubChem.
Shown are actives, neighbours in structure and some others; about 2.9% of the full set was active somewhere.
Vif inh = inhibitors of HIV Vif; HEK293T cells, Vif self-association by quenched fluorescence, imaging, 24 h; inhibition, % at 7.49 µM; actives 0.35% (n = 340,000); AID 602346; in the data active = inhibition above about 50%, passing the limit was not always enough; inconclusive = no clear call, values can overlap the other calls; inactive = below about 31%
Wnt act = Wnt/beta-catenin pathway activation; Wnt/beta-catenin reporter cell assay, activator, plate reader; activation, % at 9.35 µM; actives 1.2% (n = 300,000); AID 743398; in the data active = activation above about 30%, passing the limit was not always enough; inconclusive = no clear call, values can overlap the other calls;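 also: 0% = neutral control wells and 100% = positive control wells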
PvdQ inh = blocks Pseudomonas aeruginosa PvdQ acylase activity; purified PvdQ acylase, fluorescence plate reader; AID 488965; actives 0.063% (n = 340,000); inhibition, % at 10 µM; in the data active = inhibition above about 30%, passing the limit was not always enough; inconclusive = no clear call, values can overlap the other calls;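 also: 0% = vehicle neutral wells and 100% = reference inhibitor wells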
MITF act = MITF TRPM1 promoter activation in melanoma cells | SK-MEL-5 TRPM1-promoter luciferase, 24 h; % of positive control, neutral wells = 0 | actives 0.75% (n = 300,000) | activation, % at 12.5 µM | AID 588334;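 active = mean activation of at least 80% with every replicate also reaching 80%; inconclusive = mean reaches 80% but some replicate falls short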;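 also: 0% = neutral control wells and 100% = parthenolide positive control wells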
esBAF inh = blocks esBAF chromatin remodeling in mouse ES cells; Bmi1-luciferase knock-in reporter, 24 h; 100% = twice the neutral-well signal; reporter increase, % at 12.5 µM; actives 2% (n = 350,000); in the data active = activation above about 40%; inconclusive = no clear call, values can overlap the other calls;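 also: 0% = median of the plate's neutral control wells and 100% = double that signal; a rise in the Bmi1 reporter signal indicates esBAF inhibition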
Glyco luc inh = blocks N-linked glycosylation in D54 reporter cells; actives 0.23% (n = 360,000); D54 ERlucT glycosylation luciferase reporter, 24 h; percent of 100 nM tunicamycin response; reporter increase, % at 12.5 µM; AID 588692;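 active = mean luciferase reporter signal, scaled so untreated is 0 and the glycosylation-blocking control 100, at or above a set limit in every replicate; inconclusive = mean reaches the limit but not every replicate does; inactive = mean below the limit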;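 also: luciferase carries N-glycosylation sites so blocking glycosylation raises the light; 0% = median of neutral control wells and 100% = median of 100 nM tunicamycin wells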
Active calls of the source: *; ? = inconclusive; nt = no result given.

SMILES | Vif inh | Wnt act | PvdQ inh | MITF act | esBAF inh | Glyco luc inh
CO[C@H]1CN(C)C(=O)c2ccc(NC(=O)Nc3ccccc3Cl)cc2OC[C@H](C)NC[C@H]1C | nt | nt | nt | nt | 2 | nt
Cc1nnc(N/N=C/c2ccccc2F)n1N | 59* | -1 | -19 | 0 | 2 | 6
Cc1ccc2nc(SCC(=O)c3ccc(O)cc3O)[nH]c2c1 | -2 | 41* | 1 | 54 | 62* | 1
COc1cc(O)c2c(=O)cc(-c3ccccc3)oc2c1 | 1 | 23 | -3 | 95* | 50* | 6
O=C(Nn1cnc2ccccc2c1=O)c1ccccc1Cl | 0 | nt | -9 | 23 | 26 | 0
COc1ccc(S(=O)(=O)N(C)C[C@@H]2Oc3ccc(NC(=O)C4CC4)cc3CC(=O)N([C@H](C)CO)C[C@H]2C)cc1 | nt | nt | nt | nt | -1 | nt
Nc1[nH]ncc1N=Nc1ccc(Cl)cc1 | -2 | nt | -7 | 64 | 47* | 0
O=C1c2cccc3cc([N+](=O)[O-])cc(c23)C(=O)N1CC1CCCO1 (stereo unspecified) | 0 | -4 | -14 | -12 | -8 | 16
O=C(O)c1cc(NN=C2CCN(Cc3ccccc3)CC2)ccc1Cl | -16 | 1 | -13 | 28 | 51* | 1
COC(=O)C[C@H]1CC[C@@H]2[C@@H](COc3ccc(NC(=O)c4cnccn4)cc3C(=O)N2C)O1 | nt | nt | nt | nt | -1 | nt
O=c1oc(-c2ccccc2Cl)nc2ccsc12 | -10 | nt | 17 | -6 | nt | 2
O=C(Nc1ccc(N2CCCCC2)cc1)c1ccc(F)cc1F | 14 | 44* | -15 | 22 | -29 | -16
Cc1ccccc1C(=O)c1cccn1CC(=O)NCc1ccccc1 | -5 | -3 | -4 | -3 | 16 | 3
C[C@H]1CN([C@@H](C)CO)C(=O)Cc2cc(NC(=O)CCCCCC(=O)Nc3ccccc3N)ccc2O[C@H]1CN(C)Cc1ccncc1 | nt | nt | nt | nt | -4 | nt
CN1[C@@H]2Cn3c(ccc(-c4ccncc4)c3=O)[C@H]1[C@@H](C(=O)Nc1nccs1)[C@@H]2CO | nt | nt | nt | nt | 1 | nt
CC(=O)c1cccc(NC(=O)c2cc3ccccn3n2)c1 | -4 | ? | 0 | nt | 54* | -4
Cc1nc(-c2ccc(O)c(O)c2)cs1 | 67* | nt | 2 | 5 | 16 | -1
COc1ccc(-c2noc(-c3ccccc3C(=O)Nc3cccc(OC)c3)n2)cc1 | -4 | 0 | -9 | 13 | 12 | -4
C[C@@H]1CN([C@@H](C)CO)C(=O)Cc2cc(NC(=O)C3CC3)ccc2O[C@H]1CN(C)C(=O)Nc1ccc2c(c1)OCO2 | nt | nt | nt | nt | 0 | nt
CCOC(=O)c1sc2nc(-c3ccccc3)ccc2c1N | 19 | nt | -17 | 36 | nt | -15
CCc1cc2c(=O)c(-c3ccc4c(c3)OCCO4)coc2cc1OC(=O)c1ccco1 | -4 | 67* | -8 | nt | -6 | -16
CC(C)NC(=O)N(C)C[C@@H]1Oc2cc(C#Cc3ccccn3)ccc2S(=O)(=O)N([C@@H](C)CO)C[C@@H]1C | nt | nt | nt | nt | 0 | nt
O=C(Cc1ccncc1)Nc1ccc2c(c1)[C@@H]1C[C@H](CC(=O)N3CCOCC3)O[C@@H](CO)[C@@H]1O2 | nt | nt | nt | nt | -1 | nt
CN(C)c1cccc(C(=O)NN2C(=O)NC3(CCCCC3)C2=O)c1 | 2 | 12 | -16 | 18 | 43* | 1
O=C(NC1CCCCCCC1)NC1CCCCC1 | 4 | 58* | 0 | 91* | nt | 1
SMILES | Vif inh | Wnt act | PvdQ inh | MITF act | esBAF inh | Glyco luc inh
COCC(=O)Nc1ccc2c(c1)[C@H]1C[C@@H](CC(=O)N3CCCCC3)O[C@H](CO)[C@H]1O2 | nt | nt | nt | nt | -2 | nt
Cc1cc(OCC(=O)NC(C)(C)C)ccc1Cl | -1 | 7 | -7 | 74 | 62* | 0
Cc1ccc(NC(=O)NC(=O)CN2CCC(C(N)=O)CC2)c(C)c1 | 0 | 30 | 20 | nt | 43* | 0
CN1[C@@H]2Cn3c(ccc(-c4ccccc4)c3=O)[C@H]1[C@@H](C(=O)NCC1CC1)[C@@H]2CO | nt | nt | nt | nt | 3 | nt
CC(OC(=O)c1ccco1)C(=O)Nc1ccc(Cl)cn1 (stereo unspecified) | 3 | -2 | 6 | -8 | -8 | 2
CN(C)CCN1C(=O)c2cccc3cc([N+](=O)[O-])cc(c23)C1=O | -10 | -17 | 4 | nt | nt | 43*
O=C(Nc1nc2ccccc2s1)c1ccccc1[N+](=O)[O-] | -6 | 9 | -9 | nt | 50* | 3
COC(=O)c1sccc1NC(=O)c1ccc(C)s1 | 0 | 34* | -8 | nt | 12 | 2
Cc1ccccc1COc1ccc(/C=C(\C#N)C(N)=O)cc1 | 22 | 5 | -1 | 36 | 6 | -4
O=C(CN1C(=O)C2C3C=CC(C4CC34)C2C1=O)Oc1ccccc1 (stereo unspecified) | 2 | nt | 34* | 8 | nt | 2
